Compound activity (PubChem BioAssay)
This is a sample that favours compounds with a hit; in the whole collection about 4.1% have one here.
TIM10 inh – growth inhibitors of isogenic TIM10 control yeast, primary screen, counter-screen for tim10-1 yeast inhibitor project, luminescence, uHTS; S. cerevisiae TIM10 strain growth, BacTiter-Glo luminescence, 24 h; inhibition, % at 10 µM; 330,000 compounds, 1.4% hits; AID 463195, 2010;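 active = inhibition of 40% or more at the single tested concentration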;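 also: wild-type TIM10 isogenic control strain grown at permissive 25 °C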
NALP1 inh – NALP1 inflammasome inhibitors in reconstituted yeast, colorimetric, S. cerevisiae, triplicate retest. S. cerevisiae NALP1/ASC/caspase-1 growth, X-gal OD620, 72 h. 280,000 compounds, 0.61% hits. inhibition, % at 10 µM; in the data active = inhibition mostly above about 24%, no sharp cut-off; inactive = mostly below about 32%
NLRP3 yeast inh – NALP3 inflammasome inhibitors in reconstituted yeast, primary screen, luminescence, uHTS | Yeast reconstituted NLRP3/ASC/caspase-1, beta-gal luminescence, 24 h | inhibition, % at 10 µM | 330,000 compounds, 0.39% hits;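 active = inhibition of 50% or more; inactive = inhibition below 50%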
tim23-1 inh – growth inhibitors of tim23-1 mutant yeast, primary screen, luminescence, uHTS; AID 463212, 2010; S. cerevisiae tim23-1 growth, BacTiter-Glo luminescence, 24 h; inhibition, % at 20 µM; 330,000 compounds, 1.3% hits;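 active = growth inhibition of the mutant yeast at or above 50%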;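 also: temperature-sensitive mutant grown at 25 °C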
PfHsp90 set2 – growth inhibition of PfHsp90-expressing yeast, primary screen, antimalarial PfHsp90 inhibitor project, S. cerevisiae, BacTiter-Glo luminescence, single point, set 2; BacTiter-Glo ATP, 48 h; yeast lacking PDR1 and PDR3 efflux regulators; inhibition, % at 9.4 µM; 310,000 compounds, 0.32% hits;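 active = every replicate shows inhibition above about 80%, whatever the replicate mean, limit read from the data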
tim10-1 inh – growth inhibitors of tim10-1 mutant yeast, primary screen, luminescence, uHTS; S. cerevisiae tim10-1 ts strain growth, BacTiter-Glo, 24 h; inhibition, % at 20 µM; 330,000 compounds, 2.2% hits; AID 463190, 2010;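 active = inhibition of at least 40%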;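 also: mutant grown at 25 °C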
tim10 confirm – growth inhibitors of wild-type TIM10 yeast, confirmation, counter-screen for tim10-1 synthetic lethality project, single concentration, luminescence, S. cerevisiae; 4,600 compounds, 63% hits; inhibition, % at 10 µM; shares compounds with TIM10 inh; S. cerevisiae tim10 strain growth, BacTiter-Glo luminescence, 24 h;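 active = inhibition of yeast growth at or above a set limit in either of two replicates at 10 µM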; also: this counterscreen used the strain with wild-type TIM10
Numbers stand for hits; - = inactive; . = not tested or not shown.

SMILES	TIM10 inh	NALP1 inh	NLRP3 yeast inh	tim23-1 inh	PfHsp90 set2	tim10-1 inh	tim10 confirm
Cc1ccsc1/C=N/Nc1nc2ccccc2s1	40.0	-	-	-	-	-	44.5
O=[N+]([O-])c1cccc(NN=Nc2ccccc2)c1	40.5	-	-	-	-	-	31.0
Cc1ccc(NC(=O)c2ccccc2SCC(=O)N2CCCC2)cc1S(=O)(=O)N(C)C	-	-	-	-	-	-	.
Cc1nc(N)sc1-c1csc(Nc2ccccn2)n1	.	-	.	.	-	.	.
Cc1ccc(S(=O)(=O)N2CC(O)C[C@H]2C(=O)OCC(=O)Nc2ccc(N3CCCCC3)cc2)cc1C (stereo not given in full)	-	.	-	-	.	-	.
Cc1nc2ccc(NC(=O)c3ccccc3)cc2s1	44	-	-	-	-	-	-
CCOC(=O)c1[nH]c(C)c(CCC(=O)OC)c1C	-	-	-	-	.	-	.
Cc1cccc(C)c1NC(=O)CSC(=O)c1sc2ccccc2c1Cl	-	-	-	-	-	-	.
CC(=O)c1cccc(S(=O)(=O)N2CCC(C(=O)Nc3cccc(C(=O)NC4CC4)c3)CC2)c1	-	.	-	-	-	-	.
CCOC(=O)c1cnc(-n2nc(C)cc2C)nc1NCc1ccccc1	43	-	-	-	-	-	39
CCOC(=O)c1ccc(NC(=O)c2c(N)n(Cc3ccccc3)c(=O)[nH]c2=O)cc1	98	.	-	-	-	-	-
Oc1ccc(/C=N/n2c3ccccc3c3ccccc32)cc1	44	-	-	-	-	-	75
Cc1ccc(NC(=O)COC(=O)c2ccc3c(c2)C(=O)N(CCc2ccccc2)C3=O)c(C)c1	41.3	-	-	-	-	-	-
COc1ccc(OC)c(/C=C/C(=O)c2ccc(Cl)cc2)c1	45	-	-	-	-	-	32
CCc1nc(SCC(=O)NCc2ccccc2)c2c(=O)n(C)c(=O)n(C)c2n1	-	-	-	-	-	-	.
COCCCNC(=S)N/N=C/c1ccc2ccccc2c1	41	-	-	-	-	-	37
CCOc1ccc(S(=O)(=O)N2CCN(CCNS(=O)(=O)c3ccc(C)cc3)CC2)cc1	-	.	-	-	.	-	.
CCOC(=O)CCS(=O)(=O)c1nc(-c2ccccc2)cc(C(F)(F)F)n1	51.9	-	-	-	-	-	57.8
COc1ccc(NC2=C(NCCO)C(=O)c3ccccc3C2=O)cc1	-	-	-	-	-	-	.
COc1ccccc1Nc1nc(Cl)nc(NC(C)(C)C)n1	42	-	-	-	-	-	-
CC(C)(C)c1ccc(-n2ncc3c2CCCC3NC(=O)c2cnccn2)cc1 (stereo not given)	-	-	-	-	-	-	.
CC(C)C(c1nnnn1C1CCCCC1)N1CCc2ccccc21 (stereo not given)	46.0	-	-	-	-	-	31.2
CCc1cccc(C)c1NS(=O)(=O)Cc1ccccc1	-	-	-	-	-	-	.
CCOC(=O)C1=C(C)NC(=S)N(C(C)=O)C1c1ccc(Cl)cc1 (stereo not given)	42	-	-	-	-	-	42
COc1cccc(N=Nc2c(C)[nH]n(-c3ccccc3)c2=O)c1	-	-	-	-	-	-	.
SMILES	TIM10 inh	NALP1 inh	NLRP3 yeast inh	tim23-1 inh	PfHsp90 set2	tim10-1 inh	tim10 confirm
Cc1cc(Cl)n2c(nc3ccccc32)c1C#N	.	-	.	.	.	.	.
C[C@]12C(=O)N(c3ccc(F)cc3)C(=O)N1[C@H]1c3ccccc3OC[C@@H]1[C@H]2c1ccccc1	44	.	-	-	-	-	43
CC1CN(c2cnn(C(C)C)c(=O)c2Cl)CC(C)O1 (stereo not given)	-	-	-	-	-	-	.
O=C(CN1C(=O)/C(=C/c2ccco2)SC1=S)NC1CCS(=O)(=O)C1 (stereo not given)	-	-	-	-	-	-	.
Cc1c(CN2CCC(CO)(CCOc3ccccc3)CC2)[nH]c2c(Cl)cccc12	44.2	-	-	-	-	-	-
Oc1ccc(/C=N/Nc2ccnc3cc(Cl)ccc23)c(O)c1	47.4	.	-	-	-	-	36.0
CC(=O)Nc1cc2nc(C)n(Cc3ccccc3[N+](=O)[O-])c2nc1C	-	-	-	-	-	-	.
Cc1nn(C)c(C)c1NS(=O)(=O)c1ccc(Cl)s1	-	.	-	-	-	-	.
Nc1cc(S(=O)(=O)C(F)(F)F)ccc1C(=O)O	-	-	-	-	-	-	.
Cc1cc(C)n(CC(=O)N2c3ccccc3Sc3ccc(C(F)(F)F)cc32)n1	41.9	-	-	-	-	-	-
CC(=O)c1ccc2c(c1)Nc1ccccc1S2	88	-	-	-	-	-	-
CCOc1ccc(NC(=O)C2CCCN(c3cnccn3)C2)cc1 (stereo not given)	-	-	-	-	-	-	.
COc1cc(NC(=O)c2cccs2)cc(OC)c1	69.8	65.2	-	-	-	-	55.8
COc1cc(Oc2nc(C(F)(F)F)nc3ccccc23)ccc1C=O	-	-	-	-	-	-	.
C/C(=N\NC(=S)NCc1ccccc1)c1ccc2ccccc2c1	53.7	-	-	-	-	-	-
O=C(Nc1ccon1)Nc1ccccc1C(F)(F)F	-	-	-	-	-	-	.
O=C(Nc1ccc(NC(=O)C2CC2)nc1)c1cccs1	-	-	-	-	-	-	.
O=c1cc2oc3cc(O)c(O)cc3c(-c3ccccc3O)c-2cc1O	.	-	.	.	-	.	.
O=c1oc(-c2ccccc2)nc2sc3c(c12)CCC3	42	-	-	-	-	-	-
CC(=O)Nc1ccc(NC(=O)C(C)OC(=O)CCSc2ccccc2Cl)cc1 (stereo not given)	96.9	.	-	-	-	-	-
CC(=O)c1ccccc1NC(=O)COC(=O)/C=C/c1ccc(OC(F)F)cc1	-	.	-	-	.	-	.
Cc1c(C(=O)NCc2ccc(F)cc2)c(-c2ccccc2)nn1-c1ccccc1	43.3	-	-	-	-	-	36.9
O=C(CCCOc1ccc(Cl)cc1Cl)N/N=C/c1ccccc1O	41.3	-	-	-	-	-	39.6
COc1ccc(C(=S)N2CCCCC2)cc1Br	-	-	-	-	-	-	.
